Results on 37 molecules are retold here after PubChem BioAssay (EPA / NIEHS).

More than one record can exist for a structure, and the calls need not agree. Calls of active or inactive are those of the source. How the source made its calls: active means hit-call score of the fitted dose curve at least 0.9, where 1 is the maximum; inactive means score below 0.9.

This experiment can be described thus: ATG_TAL_CIS: Attagene CIS-FACTORIAL HepG2 Assay for human TAL Basal Promoter (AID 2282966). The conditions noted are these: HepG2 Attagene cis-factorial TAL promoter reporter; actives raise or lower the signal. The procedure:
ATG_CIS is a cell-based, multiplexed-readout assay that uses HepG2, a human liver cell line, with measurements taken at 24 hours after chemical dosing in a 24-well plate.ATG_TAL_CIS is one of 52 assay component(s) measured or calculated from the ATG_CIS assay. It is designed to make measurements of mRNA induction, a form of inducible reporter, as detected with fluorescence intensity signals by Reverse transcription polymerase chain reaction (RT-PCR) and Capillary electrophoresis technology.Data from the assay component ATG_TAL_CIS was analyzed into 1 assay endpoint. This assay endpoint, ATG_TAL_CIS, was analyzed with bidirectional fitting relative to DMSO as the negative control and baseline of activity. Using a type of inducible reporter, measures of mRNA for gain or loss-of-signal activity can be used to understand the background control at the transcription factor-level as they relate to the gene . Furthermore, this assay endpoint can be referred to as a secondary readout, because this assay has produced multiple assay endpoints where this one serves a background control function. To generalize the intended target to other relatable targets, this assay endpoint is annotated to the background measurement intended target family, where the subfamily is internal marker.
Human liver HepG2 cells are transiently transfected with multiple reporter transcription units (MRTUs) in 6-well plates using FuGene 6 reagent (Roche; 3 ml FuGene/1 mg DNA). The MRTU constructs are regulated by a cis-regulating element (promoter). […] A major difference between the CIS and TRANS system is that in CIS activities of endogenous TFs are measured, whereas the TRANS assay evaluates changes in activities of exogenous, chimeric NR-Gal4 proteins. […] At the end of 24 hour incubation, total RNA was isolated using TriZol reagent (Invitrogen). The isolated RNA is then reverse-transcribed using oligo(dT) primer and Mo-MLV reverse transcriptase (Invitrogen) with DNAse I (Ambion) treatment for 30 min. The one-tenth of the produced cDNA was amplified by PCR using Taq DNA polymerase (Invitrogen) and two reporter sequence-specific primers. The PCR products were fluorescently labeled by primer extension with 6-arboxyfluorescein (6-FAM) 5'-labeled reporter sequence-specific primer (2 min at 95 C, 20 s at 68 C and 10 min at 72 C) and these products were digested with 5U of HpaI (New England Biolabs) for 2h at 37 C. The fragments were purified using Qiaquick PCR columns (Qiagen), analyzed on an ABI 3130xL genetic analyzer (Applied Biosystems) with peak positions identified by using a set of X-rhodamine (ROX)-labeled MapMarker1000 molecular weight standards (BioVentures). The raw capillary electrophoresis data was processed using Attagraph software (Attagene).
By AC50 is commonly meant the concentration giving half of the maximal activity seen. In the case of `CCC(=C(c1ccc(O)cc1)c1ccc(OCCN(C)C)cc1)c1ccccc1`, the outcome was inactive and the AC50 is 10.4 µM (active).

As to `C#C[C@]1(O)CC[C@H]2[C@@H]3CCC4=CC(=O)CC[C@@H]4[C@H]3CC[C@@]21C`, the result was inactive.

For the molecule `CN1CCC[C@H]1c1cccnc1`, the result was inactive.

With `COC(=O)CCCCC(=O)OC`, the outcome was inactive.

In the case of `CCCCCCCCOC(=O)CCCCCCCCC(=O)OCCCCCCCC`, the molecule was called inactive.

Consider `O=C(O)Cc1cc(I)c(Oc2cc(I)c(O)c(I)c2)c(I)c1`, for which the outcome was inactive and the AC50 is 67 µM (active).

For `NC(=O)N1C(=O)C(C(=O)c2cc(Cl)cs2)c2cc(F)c(Cl)cc21` (stereo not given), the result was inactive.

Take `CC(C)(C)c1cccc(C(C)(C)C)c1O`: the result was inactive.

Consider `CCCCCCCCCCCCc1ccccc1S(=O)(=O)O`, for which the outcome was inactive.

As for `Cc1cc(C)c(O)c(C)c1`, the outcome was inactive.

Consider `C=C(C)C(=O)OCCC(F)(F)C(F)(F)C(F)(F)C(F)(F)C(F)(F)C(F)(F)F`, for which the molecule was classed as inactive.

As for `CC1=C(/C=C/C(C)=C/C=C/C(C)=C/C(=O)O)C(C)(C)CCC1`, the outcome was inactive.

`CC[C@H](C)[C@@H](C(=O)O)n1sc2ccccc2c1=O`: the result was inactive.

For `CC(O)CO` (stereo not given), the call was inactive.

Regarding `CC(C)(C)CC(C)(C)c1ccc(O)c(-n2nc3ccccc3n2)c1`, the molecule was called inactive.

Regarding `O=C(O)c1ccccc1C(c1ccc(O)cc1)c1ccc(O)cc1`, the result was inactive.

With `COc1ccc([N+](=O)[O-])cc1N`, the result was inactive.

Consider `NC(=O)N(O)[C@@H]1C=C[C@H](Oc2cccc(Oc3ccc(F)cc3)c2)C1`, for which the call was inactive.

As for `COCC(C)O` (stereo not given), the molecule was called inactive.

`CC#C[C@]1(O)CC[C@H]2[C@@H]3CCC4=CC(=O)CCC4=C3[C@@H](c3ccc(N(C)C)cc3)C[C@@]21C`: the result was inactive and the AC50 is 14.7 µM (active).

Take `CC(=O)CC(C)(C)O`: the call was inactive.

Take `N#C[C@@H]1CC(F)(F)CN1C(=O)CNC1CC2CCC(C1)N2c1ncccn1` (stereo not given in full): the molecule was classed as inactive.

For `c1ccc2c(c1)ccc1ccccc12`, the molecule was called inactive.

Regarding `CCCCCCCCC(=O)O`, the call was inactive.

Take `Oc1cccc(O)c1`: the molecule was classed as inactive.

As for `CCCCC(CC)COC(=O)CCCCC(=O)OCC(CC)CCCC` (stereo not given), the result was inactive.

Turning to `CCCCCCC(=O)O`, the call was inactive.

Regarding `CCCCCCCCCCCCCC[N+](C)(C)C`, the call was inactive.

Consider `CCCOC(=O)c1ccc(O)cc1`, for which the result was inactive.

On to `O=C1OC2(c3ccccc31)c1cc(Br)c(O)c(Br)c1Oc1c2cc(Br)c(O)c1Br`, for which the outcome was inactive.

Consider `COc1cc(CCC(=O)CC(=O)CCc2ccc(O)c(OC)c2)ccc1O`, for which the outcome was inactive.

Regarding `NCC(F)(F)C(F)(F)C(F)(F)C(F)(F)C(F)(F)C(F)(F)C(F)(F)F`, the result was inactive.

`CCc1ccc(CCOc2ccc(CC3SC(=O)NC3=O)cc2)nc1` (stereo not given): the molecule was called inactive.

Take `O=c1c(-c2ccc(O)cc2)coc2cc(O)ccc12`: the molecule was classed as inactive.

Turning to `CC(C)(C)c1cc(C(C)(C)C)c(O)c(C(C)(C)C)c1`, the molecule was called inactive.

Consider `CC(=O)NC1(c2cccc(F)c2)CCN(CC[C@@]2(c3ccc(Cl)c(Cl)c3)CN(c3ccccc3)C(=O)CO2)CC1`, for which the outcome was inactive.

Turning to `CCc1nn(C2CCCCC2)c2cc(C3(C#N)CCC(C(=O)O)CC3)ccc12` (stereo not given), the result was inactive.
